# In all, about 140,000 sequences were measured (“enrichment ratio after two sorts for PhoP signalling”: median about 0, highest 2% from about 11 on). Many of the other results were omitted from the sample, so the highest values are more common in it than they were.
# B1: PhoQ; a variant is named by its letters at X, in order, P23837 (parent)
# chain: MKKLLRLFFPLSLRVRFLLATAAVVLVLSLAYGMVALIGYSVSFDKTTFRLLRGESNLFYTLAKWENNKLHVELPENIDKQSPTMTLIYDENGQLLWAQRDVPWLMKMIQPDWLKSNGFHEIEADVNDTSLLLSGDHSIQQQLQEVREDDDDAEMTHSVAVNVYPATSRMPKLTIVVVDTIPVELKSSYMVWSWFIYVLSANLLLVIPLLWVAAWWSLRPIEALAKEVRELEEHNRELLNPATTRELTSLVRNLNRLLKSERERYDKYRTTLTDLTHSLKTPLXXLQXXLRSLRSEKMSVSDAEPVMLEQISRISQQIGYYLHRASMRGGTLLSRELHPVAPLLDNLTSALNKVYQRKGVNISLDISPEISFVGEQNDFVEVMGNVLDNACKYCLEFVEISARQTDEHLYIVVEDDGPGIPLSKREVIFDRGQRVDTLRPGQGVGLAVAREITEQYEGKIVAGESMLGGARMEVIFGRQHSAPKDE
# Variants of: B1
# Assay: enrichment ratio after two sorts for PhoP signalling (ratio (wild type AVST 3.29)); higher = more functional
# Conditions: with PhoP (E. coli)
row,Variant,enrichment ratio
1,FIHC,≤ 0.25
2,LFFW,≤ 0.25
3,TMQS,14.3
4,NMQS,≤ 0.25
5,KMQS,≤ 0.25
6,TMQP,≤ 0.25
7,TMQI,12.3
8,MMQI,≤ 0.25
9,KESH,≤ 0.25
10,VQMH,≤ 0.25
11,RVAL,≤ 0.25
12,TFSS,11.4
13,TGSS,11
14,TFSK,≤ 0.25
15,CFSS,11.9
16,VFSS,≤ 0.25
17,WFSS,≤ 0.25
18,LGDN,≤ 0.25
19,FQYK,≤ 0.25
20,SISF,10.7
21,SVSM,13.3
22,STSM,16.4

row,Variant,enrichment ratio
1,SNSF,10.8
2,SVRM,≤ 0.25
3,SISM,16
4,ITSM,2.11
5,SVGM,9.35
6,LTSM,≤ 0.25
7,KYSM,≤ 0.25
8,SNSM,33.4
9,HVDL,≤ 0.25
10,YFNP,≤ 0.25
11,PTIT,≤ 0.25
12,IFSN,≤ 0.25
13,KGDF,≤ 0.25
14,SRSM,0.977
15,SMSM,12.4
16,SSSM,14.8
17,SMHF,≤ 0.25
18,FCSM,0.747
19,SDSM,1.33
20,SCSM,14.5
21,NSSM,0.911
22,SCSF,9.85

row,Variant,enrichment ratio
1,SSSF,10
2,SMSF,5.95
3,SQSM,15.9
4,SGVE,≤ 0.25
5,SWGV,≤ 0.25
6,IDET,≤ 0.25
7,RIHD,≤ 0.25
8,LNHQ,≤ 0.25
9,IEMK,≤ 0.25
10,EVHQ,≤ 0.25
11,KQSM,≤ 0.25
12,TTSM,14.8
13,SGSM,12.7
14,KSSM,≤ 0.25
15,SPSM,≤ 0.25
16,TSSM,24.4
17,TVSM,37.3
18,NVSM,≤ 0.25
19,MMSM,7.2
20,YTSM,1.02
21,SGSF,1.84
22,KQAV,≤ 0.25

row,Variant,enrichment ratio
1,DAHD,≤ 0.25
2,QSHT,≤ 0.25
3,PIQW,≤ 0.25
4,FMCI,≤ 0.25
5,MYGI,≤ 0.25
6,ICFI,≤ 0.25
7,VCSA,≤ 0.25
8,YCHV,≤ 0.25
9,HSSA,≤ 0.25
10,SMEV,≤ 0.25
11,GVTM,8.91
12,GVAK,11.7
13,GVAM,15.2
14,GVPM,≤ 0.25
15,MVAM,39.4
16,MVWM,0.553
17,NVAK,≤ 0.25
18,MVAK,5.7
19,MVPM,≤ 0.25
